PubChem BioAssay (NCATS)
Inconclusive results are not listed. Active and inactive are the calls of the source. Calls follow the shape of the dose curve; as a rule, active = well fitted curve in the direction sought with a large enough effect; inconclusive = small, poorly fitted or top-dose-only effect, or another doubt; inactive = no such curve, though single readings can be large; an effect the other way counts as inactive or inconclusive.

Experiments:
[1] = target: Protein phosphatase 1D (Homo sapiens) (UniProt O15297); assay: RapidFire Mass Spectrometry qHTS Assay for Modulators of WT P53-Induced Phosphatase 1 (WIP1) (AID 1347424); conditions: WIP1 dephosphorylation of phosphopeptide, RapidFire MS; series mostly up to 63 µM
Protein phosphatase 1D (Homo sapiens), sequence (O15297 whole entry, looked up): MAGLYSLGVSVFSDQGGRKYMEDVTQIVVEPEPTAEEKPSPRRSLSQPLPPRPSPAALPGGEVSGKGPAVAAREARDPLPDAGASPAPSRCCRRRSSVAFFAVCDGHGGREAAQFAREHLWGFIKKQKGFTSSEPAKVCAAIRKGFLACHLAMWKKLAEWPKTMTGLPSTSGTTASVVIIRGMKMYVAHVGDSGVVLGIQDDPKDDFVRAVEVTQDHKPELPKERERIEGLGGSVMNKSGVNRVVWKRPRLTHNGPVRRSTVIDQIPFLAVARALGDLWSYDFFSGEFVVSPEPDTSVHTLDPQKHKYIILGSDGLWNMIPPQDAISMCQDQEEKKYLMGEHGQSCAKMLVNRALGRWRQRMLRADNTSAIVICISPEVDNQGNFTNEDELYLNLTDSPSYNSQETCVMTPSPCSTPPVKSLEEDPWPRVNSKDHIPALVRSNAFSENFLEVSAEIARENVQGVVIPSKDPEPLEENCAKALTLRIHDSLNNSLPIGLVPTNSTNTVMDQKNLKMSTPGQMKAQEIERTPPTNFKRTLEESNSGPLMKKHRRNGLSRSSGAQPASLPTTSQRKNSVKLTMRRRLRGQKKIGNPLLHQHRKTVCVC
Method in brief: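 RapidFire MS readout of dephosphorylated VEPPL-S-QETFS product, with 1 uM isotope-labelled peptide standard. Reaction: 10 nM WIP1, 2 uM phosphopeptide substrate, 5 min, room temperature, after 1 h compound preincubation; stopped with 0.5% formic acid.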

[2] = target: Protein phosphatase 1D (Homo sapiens) (UniProt O15297); assay: Rhodamine-PBP qHTS Assay for Modulators of WT P53-Induced Phosphatase 1 (WIP1) (AID 1347425); conditions: recombinant WIP1, Rhodamine-PBP phosphate fluorescence, real-time; series mostly up to 57.5 µM
Method in brief: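 Read-out: Rhodamine-PBP fluorescence (ex 525/em 598 nm) for released Pi, read each minute for 11 min after adding 10 uM VEPPL-pS-QETFS; signal taken as f1 minus pre-substrate f0. Enzyme 5 nM WIP1 with 1 hr room-temperature compound preincubation.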

[3] = Primary qHTS for inhibitors of La Crosse Virus (LACV) - induced cell death in SH-SY5Y cells (AID 1508616); conditions: SH-SY5Y LACV cytopathicity rescue, ATP luminescence, 6 d; series mostly up to 4.29 µM;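 also: top concentration of the series differs between compounds; higher means more rescue of cells from virus-induced death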
Method in brief: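 Cytopathicity rescue screen: compounds pinned onto SH-SY5Y cells, which are then infected with LACV (MOI 0.01) and held 6 days at 37C. Percent activity is scaled between infected DMSO control and uninfected DMSO control.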

[4] = target: Calcium and integrin-binding protein 1 (Homo sapiens) (UniProt Q99828); assay: Primary qHTS for Identification of Calcium Integrin Binding Protein 1 (CIB1) Competitor (AID 1508620); conditions: CIB1-GST / FITC-alphaIIb peptide fluorescence polarization; series mostly up to 114 µM;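 also: GST tagged CIB1 binding a fluorescein labelled alphaIIb integrin peptide tracer; top concentration of the series differs between compounds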
Calcium and integrin-binding protein 1 (Homo sapiens), sequence (Q99828 whole entry, looked up): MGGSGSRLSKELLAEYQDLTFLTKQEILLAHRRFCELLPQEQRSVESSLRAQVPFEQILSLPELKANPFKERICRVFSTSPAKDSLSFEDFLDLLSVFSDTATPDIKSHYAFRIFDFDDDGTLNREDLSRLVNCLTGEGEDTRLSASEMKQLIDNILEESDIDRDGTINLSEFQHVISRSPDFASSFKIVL
Method in brief: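 Fluorescence polarization competition: GST-tagged CIB1 (1 uM final) preincubated with compound 15 min at room temperature, then FITC-labelled alphaIIb peptide (100 nM final) added. After 15 min at room temperature, polarization read at Ex 480/Em 540.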

Measured: Potency

C[C@H]1C[C@H]2[C@@H]3CCC4=CC(=O)C=C[C@]4(C)[C@@]3(Cl)[C@@H](O)C[C@]2(C)[C@@]1(O)C(=O)CO
inactive: all assays above

CC1(C)O[C@@H]2C[C@H]3[C@@H]4CCC5=CC(=O)CC[C@]5(C)[C@@]4(F)[C@@H](O)C[C@]3(C)[C@]2(C(=O)CCl)O1
inactive: all assays above

C[C@@H](CN(C)C)CN1c2ccccc2Sc2ccccc21
inactive: all assays above

CC1(C)O[C@@H]2C[C@H]3[C@@H]4C[C@H](F)C5=CC(=O)C=C[C@]5(C)[C@H]4[C@@H](O)C[C@]3(C)[C@]2(C(=O)CO)O1
inactive: all assays above

CC(=O)Oc1ccc2c(c1)CC[C@@H]1[C@@H]2CC[C@]2(C)[C@@H](O)CC[C@@H]12
inactive: all assays above

Cc1ccc(Nc2c(F)cccc2Cl)c(CC(=O)O)c1
inactive: all assays above

C[C@@H]1C[C@H]2[C@@H]3C[C@H](F)C4=CC(=O)C(Cl)=C[C@]4(C)[C@@]3(F)[C@@H](O)C[C@]2(C)[C@@]1(O)C(=O)CO
inactive: all assays above

CCCCc1nc(Cl)c(CO)n1Cc1ccc(-c2ccccc2-c2nn[nH]n2)cc1
inactive: all assays above

CCCCCCCCCCOCC(O)CN (stereo not given)
inactive: all assays above

c1ccc(OCc2ccc(CCCN3CCOCC3)cc2)cc1
inactive: all assays above
